The values below come from the supplement of paper PMC7156485.

± gives the standard deviation of the averaged measurements.
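Note: TDF denotes transformed human dermal fibroblasts of mesenchymal origin.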

In one assay the test system is HCC1569. Nature of the assay: cell number relative to DMSO (% of DMSO); higher = more cells (less growth inhibition / toxicity). To be noted: concentration: 10 µM; 24 h. The method, boiled down:
(§1)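 H1.0 nuclear intensity or cell number is expressed as percent of the plate control, with the median of replicates taken. HCC1569 and TDF cells were treated with compounds at 10 µM for 24 h at 37 °C, in triplicate, then fixed and immunostained for H1.0 with DAPI as a nuclear stain. HCC1569 values were smoothed to correct for positional effects.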
Consider `O=C(O)CN(CCN(CC(=O)O)CC(=O)O)CCN(CC(=O)O)CC(=O)O` [Diethylenetriaminepentaacetic acid], for which the cell number came out at 95.4.

Regarding `O=[N+]([O-])c1cccc2cn[nH]c12` [7-Nitroindazole], the cell number was 105.

In turn, `O=C(NC(CO)C(O)c1ccc([N+](=O)[O-])cc1)C(Cl)Cl` (centres undefined) [Chloramphenicol] gave a cell number of 100.

`O=C(O)[C@H]1C[C@H](C(=O)O)N1` (relative stereo) [trans-Azetidine-2,4-dicarboxylic acid] returned a cell number of 95.1.

A further assay has as its system TDF. The assay is described as above. To be noted: concentration: 10 µM; 24 h. The procedure, abridged:
as §1
Consider `O=C(Nc1ccc(Oc2ccnc3[nH]ccc23)c(F)c1)c1cccn(-c2ccc(F)cc2)c1=O`, for which the cell number was determined as 103.

As to `Nc1nnc(-c2cccc(Cl)c2Cl)c(N)n1` [Lamotrigine], the cell number worked out at 105 ± 2.

`Cn1cnc2c(NCc3ccccc3)nc(NCCO)nc21` [Olomoucine] came in with a cell number of 121.

`Cc1cnc(Nc2ccc(OCCN3CCCC3)cc2)nc1Nc1cccc(S(=O)(=O)NC(C)(C)C)c1`: the cell number amounted to 43.3.

For the molecule `NC(CS(=O)O)C(=O)O` [L-Cysteinesulfinic Acid], the cell number worked out at 113.

`CC(C=Cc1cccc(Oc2ccc(F)cc2)c1)N(O)C(N)=O` (centres undefined) gave a cell number of 101.

`CC=C1C2C=C(C)CC1(N)c1ccc(=O)[nH]c1C2` (single isomer, unassigned; (-)) [(-)-Huperazine] returned a cell number of 100.

`C=C(C)C1CC=C(C(=O)O)CC1` (single isomer, unassigned; (-)) [(-)-Perillic acid] showed a cell number of 104.

The molecule `COc1ccccc1O` [Guaiacol] had a cell number of 107.

With `O=C([O-])C=CC(O)c1ccc(Cl)cc1.[Na+]` (centres undefined), the cell number came to 97.4.

In turn, `Br.CN=c1nc(-c2ccccc2)n(-c2ccccc2)s1` registered a cell number of 107.

For `CN(C)C(=O)COC(=O)Cc1ccc(OC(=O)c2ccc(N=C(N)N)cc2)cc1.CS(=O)(=O)O`, the cell number was found to be 115.

For the molecule `COc1ccc(CC[C@H]2CCC[C@@H](CCc3ccc(OC)cc3)N2C[C@@H](O)CO)cc1.Cl`, the cell number is 103.

On to `CC(C)C(CO)Nc1nc(Nc2ccc(C(=O)O)c(Cl)c2)c2ncn(C(C)C)c2n1` (centres undefined) [Purvalanol B], for which the cell number is 110.

With `CCCCCCCCCCCCCCCC(=O)NCCO` [Palmitoylethanolamide], the cell number amounted to 101.

`Br.CN(C)CCCC1(c2ccc(F)cc2)OCc2cc(C#N)ccc21` (centres undefined) [Citalopram hydrobromide] returned a cell number of 103.

Turning to `COc1cc(C2Oc3cc(C4Oc5cc(O)cc(O)c5C(=O)C4O)ccc3OC2CO)ccc1O` (centres undefined) [Silymarin], the cell number came out at 93.6.

`CN=C(NC#N)NCCSCc1nc[nH]c1C` [Cimetidine] had a cell number of 100 ± 12.

In turn, `CC(=O)NCCOC(=O)[C@H](Oc1cccc(C(F)(F)F)c1)c1ccc(Cl)cc1` registered a cell number of 100.

Regarding `C=CCSC[C@H](N)C(=O)O` [(2R)-3-(allylsulfanyl)-2-aminopropanoic acid], the cell number stood at 95.1.

Molecule `CCC=CCC=CCC=CCC=CCC=CCCC(=O)OC(COCCCCCCCCCCCCCCCC)COP(=O)([O-])OCC[N+](C)(C)C` (centres undefined) yielded a cell number of 107.

Molecule `CCN1CCCC1CNC(=O)c1cc(S(N)(=O)=O)ccc1OC` [(S)-(-)-Sulpiride] showed a cell number of 98.1.

`Oc1ccc(-c2c(-c3ccccc3)nn3c(C(F)(F)F)cc(C(F)(F)F)nc23)cc1`: the cell number was determined as 12.4.

Turning to `CCC1=C(C)CN(C(=O)NCCc2ccc(S(=O)(=O)NC(=O)NC3CCC(C)CC3)cc2)C1=O` (centres undefined) [Glimepiride], the cell number worked out at 111.

In the case of `C=C1CCC2OC2(C)CCC2C1CC2(C)C` (centres undefined) [Caryophylline], the cell number worked out at 99.

For `NC(=S)NCCCC(N)C(=O)O` (centres undefined) [Thiocitrulline], the cell number came to 112.

For the molecule `CC(OC(=O)c1ccc(F)cc1F)C(=O)N(C)C1CCS(=O)(=O)C1` (centres undefined) [Cdk2/9 Inhibitor], the cell number amounted to 29.1.

`CC(=O)c1ccc(S(=O)(=O)NC(=O)NC2CCCCC2)cc1` [Acetohexamide] displayed a cell number of 107.

`COc1ccc(C(=O)/C(Cc2cc(OC)c(OC)c(OC)c2)=C(\C(=O)[O-])c2ccc3c(c2)OCO3)cc1.[Na+]`: the cell number came to 98.7.

As for `Cc1cccc(C)c1OCC(C)N.Cl` (centres undefined) [Mexiletene hydrochloride], the cell number came to 104.

In the case of `O=c1cc(N2CCOCC2)oc2c1ccc1ccccc12` [NU 7026 - 2-(4-Morpholinyl)-4H-naphthol[1,2-b]pyran-4-one], the cell number was 106.

The molecule `C=C(c1ccc(C(=O)O)cc1)c1cc2c(cc1C)C(C)(C)CCC2(C)C` [Bexarotene] had a cell number of 103.

`Nc1cc(=O)nc(N)[nH]1` [2,6-Diamino-4-pyrimidinone] gave a cell number of 104.

Take `CC(=O)C1(O)CCC2C3CCC4=CC(=O)CCC4(C)C3CCC21C` (centres undefined) [17- Hydroxyprogesterone]: the cell number stood at 96.

Take `C[n+]1cc2c3c(ccc2c2ccc4cc5c(cc4c21)OCO5)OCO3` [Sanguinarine]: the cell number is 93.6.

As for `CCCOc1ccc(C=C2SC(=O)NC2=O)cc1` [PIM1/2 Kinase Inhibitor VI], the cell number amounted to 110.

In turn, `O=C(O)CN(CCN(CC(=O)O)CC(=O)O)CCN(CC(=O)O)CC(=O)O` [Diethylenetriaminepentaacetic acid] returned a cell number of 104.

`O=[N+]([O-])c1cccc2cn[nH]c12` [7-Nitroindazole] gave a cell number of 109.

With `O=C(NC(CO)C(O)c1ccc([N+](=O)[O-])cc1)C(Cl)Cl` (centres undefined) [Chloramphenicol], the cell number was 92.2.

As to `O=C(O)[C@H]1C[C@H](C(=O)O)N1` (relative stereo) [trans-Azetidine-2,4-dicarboxylic acid], the cell number worked out at 106.
